Screens: PubChem, National Center for Advancing Translational Sciences (NCATS)
Nrf2 inh = Nrf2 qHTS screen for inhibitors; A549 ARE-Fluc reporter, luciferase luminescence, 18-24 h; Potency, µM (series often up to 46 µM), without a hit: at the highest dose activity change, negative = inhibition, actives largely listed as inhibitors; hit rate 2.1% among 360,000; AID 504444, 2011; also: % is scaled to controls: 0 for no effect and ±100 for the full control effect; nearly all actives have a fitted effect of over 60% in size
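Nrf2 activity is the BugLite luminescence, read 15 min after reagent at room temperature, following CellTiter-Fluor cytotoxicity readout (30 min, 37C). Compound titrations were applied for 18-24 h to 5000 A549 ARE_Fluc cells/well in 5% FBS OPTI-MEM.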
Nrf2 activator = qHTS of Nrf2 Activators; AREc32 ARE-luciferase reporter (MCF7-derived line), luminescence, 24 h; Potency, µM (series often up to 46.1 µM), inactives show at the top dose activation, hits mostly activators; hit rate 0.31% among 410,000; AID 624171, 2012; also: % of control where 0% means no effect; nearly all actives have a fitted effect of over 65% in size
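Nrf2 activation is followed as ARE-luciferase induction in the AREc32 line after one day of compound treatment; luminescence is read with Steady-Glo.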
ATXN viability = Viability Counterscreen for Primary qHTS for Inhibitors of ATXN expression; hit rate 0.49% among 400,000; Potency, µM (doses to about 56.7 µM), hits mostly cytotoxic; S2 cells (HEK-293 line with an ATXN2-luciferase reporter) viability, CellTiter-Fluor protease fluorescence, 24 h; also: nearly all actives have a fitted effect of over 40% in size
ATXN2 expr inh = Primary qHTS for Inhibitors of ATXN expression. HEK-293 ATXN2-luciferase reporter, luminescence, 24 h. Potency, µM (doses to about 57 µM), without a hit: at the highest dose activity change, negative = inhibition, most hits filed as inhibitors. hit rate 0.72% among 360,000; also: % is scaled to controls: 0 for no effect and ±100 for the full control effect; nearly all actives have a fitted effect of over 55% in size
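qHTS (up to 57 uM final) was run with 24 h compound exposure of reporter cells at 37 °C. Each well was multiplexed: SteadyGlo luminescence measured ATXN2-luciferase expression after a fluorogenic Gly-Phe-AFC viability readout (25 uM final).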
A549 tox-1 = Nrf2 qHTS screen for inhibitors: counterscreen for cytotoxicity | A549 ARE-Fluc cells, CellTiter-Fluor viability, 18-24 h | Potency, µM (top dose mostly 46 µM), inactives show at the top dose activity change, negative = cytotoxicity, usual class: inhibitors | hit rate 0.16% among 390,000 | AID 504648, 2011; also: % is scaled to controls: 0 for no effect and ±100 for the full control effect
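A549 ARE_Fluc cells in 5% FBS OPTI-MEM were exposed to compounds in concentration-response for 18-24 h at 37 deg C. Viability was read by CellTiter-Fluor fluorescence (Ex 405/Em 525) after 30 min, before the luciferase read.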
FLuc enzyme inh = Nrf2 qHTS screen for inhibitors: Purified Fluc Biochemical Counterscreen for Hit Validation. shares compounds with Nrf2 inh. hit rate 4% among 1,400. purified firefly luciferase, luminescence inhibition. AID 720522, 2013. Potency, µM (highest dose often 57.5 µM), without a hit: top-dose activity change, negative = inhibition, hits mostly inhibitors; also: % is scaled to controls: 0 for no effect and ±100 for the full control effect; nearly all actives have a fitted effect of over 65% in size
Target sequence (P08659 whole entry, looked up): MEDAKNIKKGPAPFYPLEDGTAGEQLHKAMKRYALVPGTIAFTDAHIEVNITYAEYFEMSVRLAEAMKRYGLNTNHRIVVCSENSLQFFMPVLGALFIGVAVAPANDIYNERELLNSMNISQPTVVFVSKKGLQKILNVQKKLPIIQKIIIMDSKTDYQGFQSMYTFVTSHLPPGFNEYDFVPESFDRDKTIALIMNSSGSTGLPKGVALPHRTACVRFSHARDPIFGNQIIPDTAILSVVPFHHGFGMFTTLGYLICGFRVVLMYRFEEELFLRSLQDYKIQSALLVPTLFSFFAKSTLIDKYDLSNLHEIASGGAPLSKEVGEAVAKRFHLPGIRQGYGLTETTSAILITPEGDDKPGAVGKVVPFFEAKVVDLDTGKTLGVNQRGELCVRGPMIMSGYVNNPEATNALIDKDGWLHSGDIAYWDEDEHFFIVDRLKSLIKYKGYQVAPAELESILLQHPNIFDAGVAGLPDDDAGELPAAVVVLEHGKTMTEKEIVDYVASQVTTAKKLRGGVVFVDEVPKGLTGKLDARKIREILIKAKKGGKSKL
A549 tox-2 = Nrf2 qHTS screen for inhibitors: A549 ARE-Fluc Cytotoxicity Counterscreen for Hit Validation; shares compounds with Nrf2 inh; A549 ARE-Fluc cells, cytotoxicity counterscreen; Potency, µM (doses to about 46.1 µM), for inactives: at the top dose activity change, negative = cytotoxicity, actives largely listed as inhibitors; hit rate 2% among 1,400; AID 720523, 2013;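 also: cells exposed to compounds for 18 to 24 hours; % is scaled to controls: 0 for no effect and ±100 for the full control effect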
ARE-Fluc inh = Nrf2 qHTS screen for inhibitors: Nrf2 A549 ARE-Fluc Confirmation Assay for Hit Validation; AID 720524, 2013; Potency, µM (series often up to 46.1 µM), for the others: top-dose activity change, negative = inhibition, hits mostly inhibitors; A549 ARE-firefly luciferase reporter, luminescence; shares compounds with Nrf2 inh; hit rate 74% among 1,400; also: % is scaled to controls: 0 for no effect and ±100 for the full control effect; nearly all actives have a fitted effect of over 65% in size
Numbers without * were called inactive; i = inactive; u = inconclusive; x = no result shown; [ ] = dose if it differs, or a comment. A selection: hits, their analogues and other compounds. The true share with any hit is near 2.9%. Calls follow the shape of the dose curve; as a rule, active = well fitted curve in the direction sought with a large enough effect; inconclusive = small, poorly fitted or top-dose-only effect, or another doubt; inactive = no such curve, though single readings can be large; an effect the other way counts as inactive or inconclusive. Potency is read from the fitted curve at half-maximal effect.

SMILES	Nrf2 inh	Nrf2 activator	ATXN viability	ATXN2 expr inh	A549 tox-1	FLuc enzyme inh	A549 tox-2	ARE-Fluc inh
C(=C\c1ccnc2ccccc12)/c1cc2c3c(c1)CCCN3CCC2	x	x	x	x	x	-24.8%	-16.1%	7.31µM*
CCc1nn2c(=O)cc(-c3ccncc3)nc2s1	-29.1%	x	x	x	4.7%	x	x	x
CCN1/C(=C\c2ccc3cc(C)ccc3[n+]2CC)Sc2cc(C)c(C)cc21	8.2µM*	-0.9%	u	u	u	-6.6%	u	1.84µM*
CCCN(CCC)S(=O)(=O)c1ccc(C(=O)Nc2nnc(-c3cccc(OC)c3)o2)cc1	6.51µM*	-1.0%[9.22 µM]	u	u	u	1.7%	u	4.61µM*
CCC(C)(C)c1ccc(OCCCC[n+]2cccc(C)c2)c(C(C)(C)CC)c1	8.2µM*	-2.0%	u	u	u	-5.5%	u	6.51µM*
COc1cc(=O)n2c(c1C(=O)N(C)Cc1nonc1C)CCN(Cc1c(F)cccc1F)CC2	x	x	i	x	x	x	x	x
CCCCCCCn1ccc(=N)cc1	2.91µM*	0.1%	i	u	-19.5%	2.4%	-13.1%	6.51µM*
Nc1c(Cl)ncnc1N/N=C/c1ccccn1	5.17µM*	11.8%	12.6µM*	u	u	u	u	2.06µM*
CSc1ccc(CN(C)C(=O)c2cccc(S(=O)(=O)N3CCN(Cc4ccccc4)CC3)c2)cc1	5.8µM*	0.4%	i	-21.6%	-15.6%	0.8%	12.6%	u
Nc1cc[n+](CC(=O)c2ccc3c(c2)OCCO3)cc1	2.06µM*	-0.9%	u	-28.2%	u	-3.7%	u	5.8µM*
CCN1/C(=C/c2ccc3cc(C)cc(C)c3[n+]2CC)Sc2cc(C)ccc21	u	0.4%	u	u	16.4µM*	-11.4%	u	1.64µM*
Cc1ccccc1CNC(=O)CN1CCSc2ccccc21	x	1.1%	i	19.6%	9.7%	x	x	x
COc1ccc(C(=O)C(CCCCC(CN(C)C)C(=O)c2ccc(OC)cc2)CN(C)C)cc1 (stereo unspecified)	5.4%	6.6%	x	-9.5%	u	x	x	x
CNc1cccnc1C=NNC(N)=S	0.581µM*	0.4%	i	u	u	-23.4%	-13.5%	1.46µM*
O=C(CC1(c2cccc(F)c2)CC(=O)N(Cc2cccnc2)C1=O)N1CCCCCCC1 (stereo unspecified)	x	x	i	x	x	x	x	x
COc1cccc(C(=O)N(Cc2ccccc2)Cc2cc3cc4c(cc3[nH]c2=O)OCCO4)c1	2.59µM*	-0.2%	i	-13.2%	-18.0%	-4.0%	-23.1%	u
CCOC(=O)CCc1c(C)c2cc3c(c(C)c2oc1=O)OCN(CCc1ccccc1OC)C3	12.2%	4.3%	x	-36.8%	u	x	x	x
O=C(COc1ccccc1Cl)NCCCNC(=O)c1cccnc1	3.66µM*	-3.1%	i	0.0%	2.2%	-0.9%	-20.6%	9.2µM*
Cc1ccc2c(c1)c1c(c(=O)n(-c3ccccc3C)c(=O)n1Cc1ccccc1F)n2C	28.1%	0.0%	i	66.7%	-0.2%	x	x	x
CCc1nn(CC(=O)NCC(C)c2ccccc2)c(=O)c2cc3c(OC)cccc3n12 (stereo unspecified)	15.4%	-0.3%	i	-3.1%	1.5%	x	x	x
CC(=O)Oc1ccccc1C(=O)Nc1ccccc1	20.2%	3.4%	i	15.3%	0.4%	x	x	x
Cc1cc2oc(=O)cc(CSc3nnc(-c4cccs4)o3)c2cc1C(C)C	8.2µM*	-0.2%	i	-14.5%	u	-2.1%	-2.5%	u
N#CC1=C(SCC(=O)NC2CC2)NC(=O)C(C#N)C12CCCCC2 (stereo unspecified)	-9.8%	-0.3%	i	1.7%	-0.2%[1.84 µM]	x	x	x
O=[N+]([O-])c1ccc2ncnc(N3CCN(Cc4ccc5c(c4)OCO5)CC3)c2c1	8.2µM*	-0.7%	u	x	-19.5%	-1.6%	-10.6%	16.4µM*
Cc1nnc(SC(C)C(=O)Nc2ccc(Cl)cn2)n1Cc1ccccc1 (stereo unspecified)	9.2µM*	-0.1%	i	u	u	-0.5%	-2.0%	u
COc1ccc(-c2nc3ccc(C)cn3c2Cc2ccc(C)cc2)cc1OC	x	6.8%	x	-14.4%	x	x	x	x
CC(C)(C)n1nc(-c2ccc(F)cc2)c2c(N)ncnc21	18.7%	-1.7%	i	0.8%	-4.9%	x	x	x
CCC(CC)C(=O)OCC(=O)C1(O)CCC2C3CCC4=CC(=O)CCC4(C)C3C(O)CC21C (stereo unspecified)	0.326µM*	0.5%	u	-7.6%	-5.2%	3.4%	-10.8%	0.103µM*
CCCC(=O)O[C@]1(C(=O)CO)CC[C@H]2[C@@H]3CCC4=CC(=O)CC[C@]4(C)[C@H]3[C@@H](O)C[C@@]21C	0.0231µM*	-0.7%	u	-0.3%	-3.4%	1.1%	-8.0%	0.0146µM*
